Test results: PubChem BioAssay (EPA / NIEHS)
Some compounds were tested as several samples or in several runs, with calls that do not always agree. Active and inactive are the calls of the source. How the source made its calls: active means hit-call score of the fitted dose curve at least 0.9, where 1 is the maximum; inactive means score below 0.9.

read-out: Thrombomodulin, THBD (gene 7056); test: BSK_3C_Thrombomodulin: BioMAP Diversity Plus: 3C Assay for Thrombomodulin Biomarker Activity (AID 2283029); details: primary human endothelial cells (HUVEC); actives raise or lower the signal
Experimental: BSK_3C is a cell-based, multiplexed-readout assay that uses umbilical vein endothelium, a human vascular primary cell, with measurements taken at 24 hours after chemical dosing in a 96-well plate.BSK_3C_Thrombomodulin is an assay component measured in the BSK_3C assay. It measures Thrombomodulin antibody related to regulation of gene expression using ELISA technology.Data from the assay component BSK_3C_Thrombomodulin was analyzed into 1 assay endpoint. This assay endpoint, BSK_3C_Thrombomodulin, was analyzed with bidirectional fitting relative to DMSO as the negative control and baseline of activity. Using a type of binding reporter, gain or loss-of-signal activity can be used to understand changes in the signaling as they relate to the gene THBD. Furthermore, this assay endpoint can be referred to as a primary readout, because this assay has produced multiple assay endpoints where this one serves a signaling function. To generalize the intended target to other relatable targets, this assay endpoint is annotated to the gpcr intended target family, where the subfamily is rhodopsin-like receptor.
The levels of cell surface (or secreted, indicated by the prefix "s") biomarker endpoints were measured by ELISA. Overt cytotoxicity to cells in confluent adherent cultures (all systems other than the BT system) was assessed by measuring total protein levels using sulforhodamine B (SRB) staining in parallel cultures at the time of biomarker measurements, indicated as SRB endpoints. For proliferation assays for adherent cell types, individual cell types are cultured at sub-confluence and relative cell numbers quantified by SRB staining at time points optimized for each system (48 h: 3C and CASM3C systems; 72 h: BT and HDF3CGF systems; 96 h: SAg system). SRB was performed by staining cells with 0.1% SRB after fixation with 10% TCA and reading wells at 560 nm.Viability and proliferation of PBMC (T cells) was quantified by Alamar Blue reduction for the SAg and BT systems. For PBMC viability (referred to as PBMC Cytotoxicity within the assay endpoint names), cells were plated (75,000/well in a 96-well plate) and then chemical samples added for 1 h before addition of activators, SEB and TSST-1 (20 ng/mL final concentration each). Cells were incubated for 90 h. Then, Alamar Blue (20 uL/well) (Invitrogen, Cat DAL1100) was added for 6 h, and the plates were read with a fluorescence microplate reader at 546/580 nm (excitation/emission). For PBMC proliferation, cells were plated and activated as above but incubated for only 16 h prior to addition of Alamar Blue. Plates were read after 6 h.

Row | Compound | outcome | AC50
1 | Nc1ccc(Cl)cc1 | inactive | 
2 | Cc1ccc([N+](=O)[O-])cc1C | inactive | 
3 | CCCCCCCc1ccc(O)cc1 | inactive | 
4 | CCOc1ccc(C(C)(C)COCc2cccc(Oc3ccccc3)c2)cc1 | inactive | 
5 | N#Cc1cc([N+](=O)[O-])ccc1N | inactive | 
6 | Nc1ccc([N+](=O)[O-])cc1Cl | inactive | 
7 | Cc1ccc(O)cc1C | inactive | 
8 | Nc1cc2c3c(c1)C(c1ccccc1)=N[C@@H](NC(=O)c1cccnc1)C(=O)N3CC2 | inactive | 
9 | Nc1ccc2ccccc2c1 | inactive | 
10 | c1ccc2c(c1)sc1ccccc12 | inactive | 
11 | CCNc1nc(Cl)nc(NC(C)(C)C)n1 | inactive | 
12 | [N-]=[N+]=[N-] | inactive | 
13 | O=P(OCC(Br)CBr)(OCC(Br)CBr)OCC(Br)CBr (stereo not given) | inactive | 
14 | CCOP(=S)(OCC)SCn1nnc2ccccc2c1=O | inactive | 
15 | ClC1=C(Cl)C2(Cl)C3C(Cl)C(Cl)CC3C1(Cl)C2(Cl)Cl (stereo not given) | inactive | 
16 | COP(=O)(CCC(=O)NCO)OC | inactive | 
17 | c1nc[nH]n1 | inactive | 
18 | OCC(F)(F)OC(F)(F)C(F)(F)OC(F)(F)C(F)(F)OC(F)(F)CO | inactive | 
19 | O=[N+]([O-])c1ccccc1 | inactive | 
20 | CSC(C)(C)C=NO | inactive | 

Row | Compound | outcome | AC50
21 | Cc1ccc2c(c1N)C(=O)c1ccccc1C2=O | inactive | 
22 | C=CC(=O)OCC(CC)(COC(=O)C=C)COC(=O)C=C | inactive | 
23 | CCC(C)(C)c1ccc(O)cc1 | inactive | 
24 | CN(C)C(=O)Cl | inactive | 
25 | O=C(O)C(F)(F)OC(F)(F)C(F)(F)OC(F)(F)F | inactive | 
26 | c1cc2c3c(cccc3c1)CC2 | inactive | 
27 | Cc1c([N+](=O)[O-])cc2c(c1[N+](=O)[O-])C(C)(C)CC2(C)C | inactive | 
28 | COC(=O)C(F)(F)C(F)(F)OC(F)(C(F)(F)F)C(F)(F)OC(F)=C(F)F (stereo not given) | inactive | 
29 | c1ccc(OP(Oc2ccccc2)Oc2ccccc2)cc1 | inactive | 
30 | O=C(O)C1C(C(=O)O)C2(Cl)C(Cl)=C(Cl)C1(Cl)C2(Cl)Cl (stereo not given) | inactive | 
31 | OCC(F)(F)OC(F)(F)C(F)(F)OC(F)(F)C(F)(F)OC(F)(F)F | inactive | 
32 | C=CC(=O)OCC(F)(F)C(F)F | inactive | 8.19 µM (active)
33 | O=C(O)C(F)(OC(F)(F)C(F)(F)C(F)(F)F)C(F)(F)F (stereo not given) | inactive | 
34 | CCCCN(CCCC)N=O | inactive | 
35 | CCCCN(CCCC)SN(C)C(=O)Oc1cccc2c1OC(C)(C)C2 | inactive | 
36 | OCC(F)(F)OC(F)(F)C(F)(F)OC(F)(F)CO | inactive | 
37 | O=[N+]([O-])c1ccc(Cl)c(Cl)c1 | inactive | 
38 | CC(Cl)CN(C)C (stereo not given) | inactive | 
39 | CCOP(=S)(OCC)SCSc1ccc(Cl)cc1 | inactive | 
